# Laboratory results taken from PubChem BioAssay AID2073 (Sanford-Burnham Center for Chemical Genomics, 2009).
# Values joined by “and” are separate entries in the source; they are usually repeats but may differ in a detail not shown here. Equal entries are not always repeated. About 570 (0.2%) of roughly 290,000 compounds were called active. Inconclusive results (about 1%) are left out. The sample holds actives, similar compounds and a random draw of the others, so the mix is not that of the screen. Cut-off read from the data, not from the text of the source: active = inhibition mostly above about 51% (no sharp cut-off); inconclusive = no clear call, values can overlap the other calls; inactive = mostly below about 53%.
# Target: Voltage-dependent N-type calcium channel subunit alpha-1B (Homo sapiens) (UniProt Q00975)
# Sequence (Q00975 whole entry, looked up): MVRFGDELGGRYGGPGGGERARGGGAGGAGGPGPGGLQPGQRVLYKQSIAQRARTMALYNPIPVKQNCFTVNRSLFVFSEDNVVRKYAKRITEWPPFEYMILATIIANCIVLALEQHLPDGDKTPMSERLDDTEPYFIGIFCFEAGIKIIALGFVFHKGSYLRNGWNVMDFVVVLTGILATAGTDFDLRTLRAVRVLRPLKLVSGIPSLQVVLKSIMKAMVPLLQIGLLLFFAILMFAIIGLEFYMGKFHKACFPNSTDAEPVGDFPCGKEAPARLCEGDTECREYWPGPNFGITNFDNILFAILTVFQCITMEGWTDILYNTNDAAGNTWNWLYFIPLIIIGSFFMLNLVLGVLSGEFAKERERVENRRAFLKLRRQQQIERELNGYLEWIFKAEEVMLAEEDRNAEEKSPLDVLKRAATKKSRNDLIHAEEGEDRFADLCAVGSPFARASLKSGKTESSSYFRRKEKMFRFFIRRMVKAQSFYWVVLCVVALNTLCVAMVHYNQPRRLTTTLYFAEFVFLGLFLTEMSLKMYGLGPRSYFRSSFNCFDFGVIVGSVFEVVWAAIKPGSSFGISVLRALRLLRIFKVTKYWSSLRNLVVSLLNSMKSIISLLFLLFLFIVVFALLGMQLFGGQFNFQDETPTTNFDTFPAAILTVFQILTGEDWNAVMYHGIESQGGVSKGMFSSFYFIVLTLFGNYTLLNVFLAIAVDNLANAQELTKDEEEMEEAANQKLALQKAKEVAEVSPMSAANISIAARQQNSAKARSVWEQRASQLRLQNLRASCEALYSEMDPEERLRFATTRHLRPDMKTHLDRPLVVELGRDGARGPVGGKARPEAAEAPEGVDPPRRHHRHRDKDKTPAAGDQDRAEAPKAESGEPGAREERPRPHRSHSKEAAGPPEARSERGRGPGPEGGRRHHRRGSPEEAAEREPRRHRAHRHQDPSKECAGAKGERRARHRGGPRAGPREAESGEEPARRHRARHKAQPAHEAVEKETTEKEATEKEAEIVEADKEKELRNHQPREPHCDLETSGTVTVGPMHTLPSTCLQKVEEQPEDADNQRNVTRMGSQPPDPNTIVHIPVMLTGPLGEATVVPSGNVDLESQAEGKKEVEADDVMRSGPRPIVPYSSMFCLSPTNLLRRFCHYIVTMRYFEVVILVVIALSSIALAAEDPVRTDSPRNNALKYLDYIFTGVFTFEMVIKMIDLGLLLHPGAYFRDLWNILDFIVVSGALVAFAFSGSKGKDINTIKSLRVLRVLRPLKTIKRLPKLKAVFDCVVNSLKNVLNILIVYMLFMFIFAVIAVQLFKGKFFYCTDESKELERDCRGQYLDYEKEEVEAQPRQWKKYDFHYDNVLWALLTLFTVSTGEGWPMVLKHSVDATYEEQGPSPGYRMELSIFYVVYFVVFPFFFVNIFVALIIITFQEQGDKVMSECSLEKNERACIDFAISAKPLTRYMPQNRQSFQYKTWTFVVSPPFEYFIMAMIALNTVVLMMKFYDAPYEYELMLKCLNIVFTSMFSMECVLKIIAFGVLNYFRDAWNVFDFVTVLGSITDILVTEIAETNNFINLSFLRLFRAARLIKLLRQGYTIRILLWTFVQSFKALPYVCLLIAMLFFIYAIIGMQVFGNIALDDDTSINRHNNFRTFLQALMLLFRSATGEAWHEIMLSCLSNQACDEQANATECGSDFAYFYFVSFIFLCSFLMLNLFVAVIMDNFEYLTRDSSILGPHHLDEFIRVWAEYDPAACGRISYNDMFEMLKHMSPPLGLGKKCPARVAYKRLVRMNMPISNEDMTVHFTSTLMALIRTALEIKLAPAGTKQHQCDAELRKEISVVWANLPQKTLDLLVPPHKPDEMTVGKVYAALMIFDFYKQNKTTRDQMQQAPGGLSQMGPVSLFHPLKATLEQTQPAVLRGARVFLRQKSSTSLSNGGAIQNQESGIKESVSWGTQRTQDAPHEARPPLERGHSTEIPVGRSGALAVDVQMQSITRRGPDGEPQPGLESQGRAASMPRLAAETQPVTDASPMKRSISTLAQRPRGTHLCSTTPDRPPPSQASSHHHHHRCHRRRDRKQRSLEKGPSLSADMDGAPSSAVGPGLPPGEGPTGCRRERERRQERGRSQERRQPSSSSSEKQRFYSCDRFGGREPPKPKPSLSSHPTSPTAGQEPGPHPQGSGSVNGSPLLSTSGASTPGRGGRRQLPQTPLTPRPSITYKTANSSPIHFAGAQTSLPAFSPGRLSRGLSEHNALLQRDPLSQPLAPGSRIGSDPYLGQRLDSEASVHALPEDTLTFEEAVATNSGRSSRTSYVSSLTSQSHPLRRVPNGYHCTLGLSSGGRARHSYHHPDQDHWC
# Test: inhibitors of Mint1-CaV2.2 protein interaction, biochemical, HTRF (AID 2073)
# Details: at 20 µM, stronger effect = higher value
# [1] = measured here: average of repeat tests
Structure (SMILES),inhibition,inhibition [1] [%]
O=C(Nc1ccc(F)cc1)Nc1nnc(-c2ccncc2)s1,50.5% (inactive),37.8
CNC(=S)N1CCN=C1Nc1nc(C)cc(C)n1,3.5% (inactive),–
O=c1cc(/N=C/c2coc3c(ccc4ccccc43)c2=O)[nH]c(=S)[nH]1,52.9% (active),–
COCCCN=C1NN=C(c2cc(C)n(Cc3ccco3)c2C)CS1,24.8% (inactive),–
OC1CNCc2cc3c(cc21)OCCO3 (stereo not given),-5.4% (inactive),–
Nc1cccc2c(=O)c3ccccc3[nH]c12,41.4% (inactive),–
S=C(Nc1cccnc1)Nc1cccc2cnccc12,79.7% (inactive),4.7
Nc1ccc(-c2nc3ccc([N+](=O)[O-])cc3[nH]2)cc1,13.5% (inactive),–
CCOC(=O)c1ccc(N=NN(C)C)cc1,-7% (inactive),–
CC1=CC(=C(C#N)C#N)C=C(C)N1Cc1ccccc1,-8.3% (inactive),–
N#CCCN1CCCN(CCC#N)CCN(CCC#N)CCCN(CCC#N)CC1,-13.6% (inactive),–
CCCNC(=O)Cn1sc2nc(C)cc(C)c2c1=O,88.4% (active),–
O=C1NC(=S)S/C1=C/c1ccc(N2CCOCC2)o1,32.5% (inactive),–
COc1ccccc1CNC(=O)/C=C/c1ccc(Br)o1,79.5% (active),–
Cc1ccc(NS(=O)(=O)c2ccc(OCC(=O)N3CCOCC3)cc2)cc1,-10.3% (inactive),–
O=C(Cn1c(=O)sc2ccccc21)Nc1ccc(S(=O)(=O)N2CCCCC2)cc1,18% (inactive),–
O=C(O)c1cc(-c2ccco2)nc2ccccc12,-11.5% (inactive),–
CN1C(=O)CSC1=Nc1ccc(Br)cc1,-4.4% (inactive),–
COc1ccc(NS(=O)(=O)c2ccc3c(c2)[C@H]2C=CC[C@H]2[C@@H](c2ccc(C(=O)O)cc2)N3)cc1,20.2% (inactive),–
CC(c1nnc(SCC(=O)Nc2cccnc2Cl)n1Cc1ccccc1)N(C)C (stereo not given),1% (inactive),–
Cc1ccc(N2C(=O)C3C4CC(=O)C(c5ccccc54)C3C2=O)cc1C (stereo not given),-1.5% (inactive),–
CCC(C)/C(C)=N/NC(=O)CSc1nc2ccccc2[nH]1 (stereo not given),-5.4% (inactive),–
COc1cccc2c(=O)c3cccc(N)c3[nH]c12,52.3% (active),–
O=C(Nc1ccc(NC(=O)c2sc3ccccc3c2Cl)cc1)c1ccco1,60.5% (active),–

Structure (SMILES),inhibition,inhibition [1] [%]
CN(CCOc1ccc(Cl)cc1)Cc1cccc(S(=O)(=O)N(C)C)c1,-2.1% (inactive),–
COc1ccc(-c2nn(-c3ccccc3)cc2/C=C(/C#N)C(N)=O)cc1[N+](=O)[O-],54.4% (active),–
O=c1oc2c(CN3CCN(CCO)CC3)c(O)ccc2cc1-c1ccccn1,30.4% (inactive),–
COc1ccc2nc(-c3ccccc3)[nH]c2c1,11.7% (inactive),–
Cc1ccc(C)c(N2CCN(C(=O)c3ccc4nc(-c5ccco5)c(-c5ccco5)nc4c3)CC2)c1,56.6% (inactive),15.5
O=C(O)Cn1c(O)c(C=Nc2ccccc2)sc1=S,-17.7% (inactive) and -1.2% (inactive),–
CCC(=O)Nc1ccc(C(=O)CSc2nc3ccc(C)cc3[nH]2)cc1,32.1% (inactive),–
COCCSc1nnc(NC(=O)c2ccc3c(c2)OCO3)s1,3.7% (inactive),–
COC(=O)c1sccc1NC(=O)c1ccc(C(C)C)cc1,1% (inactive),–
O=c1c2c(nc3nc(NCc4cccc5ccccc45)[nH]n13)CCC2,4.9% (inactive),–
CSc1ccccc1OCc1cc(C(=O)NCc2cnc(C)cn2)no1,5.6% (inactive),–
O=C(CC1(O)C(=O)N(C/C=C/c2ccccc2)c2ccccc21)c1ccccn1 (stereo not given),0% (inactive),–
COc1cc(/C=N/NC(=O)c2ccncc2)ccc1OC(C)=O,11.8% (inactive),–
C/C(=N\NC(N)=S)C1(C)CCCCC1,1.7% (inactive),–
O=S(=O)(c1ccc(F)c(F)c1)N1CCCc2ccccc21,-1.2% (inactive),–
Cn1cccc1C(C#N)(CC#N)c1cccc(F)c1C#N (stereo not given),14.3% (inactive),–
O=[N+]([O-])c1ccc(N/N=C/c2sc(N3CCOCC3)nc2-c2ccccc2)c(S(=O)(=O)Nc2ccc(Cl)cc2)c1,67.1% (active),–
Cc1[nH]n(-c2ccccc2)c(=S)c1C=Nc1ccc([N+](=O)[O-])cc1,67% (active),–
CCC(=O)N1CC2(C)CN(C(=O)CC)CC(C)(C1)C2,-2.6% (inactive),–
Cc1nn(C)c(C)c1CS(=O)(=O)c1ccccc1,-4% (inactive),–
CCOC(=O)c1c(NC(=O)CN2CCN(C(=O)c3ccco3)CC2)sc(C(N)=O)c1C,0% (inactive),–
Cc1ccc2[nH]c(=O)c(C(c3nnnn3CC3CCCO3)N3CCCc4ccccc43)cc2c1 (stereo not given),94.9% (inactive),12.5
CCC(C)(C)n1nnnc1C(c1ccc(Cl)cc1)N1CCN(C)CC1 (stereo not given),-3.8% (inactive),–
CCNC(=O)COC(=O)c1ccc(-n2nc(C)cc2C)cc1,5.8% (inactive),–

Structure (SMILES),inhibition,inhibition [1] [%]
O=S(=O)(Cc1ccccc1)N1CCN(c2ncccn2)CC1,7.7% (inactive),–
Cc1nsc(Nc2ccccc2)c1C#N,36.6% (inactive),–
CC(C)C(C(=O)O)N1C(=O)/C(=C/C=C/c2ccco2)SC1=S (stereo not given),49.5% (inactive),–
Cc1ccc(N=c2sc(C)c(C)n2C)cc1,-35.3% (inactive),–
CCn1c(=O)cc(OCC(=O)Nc2ccc3c(c2)OCCO3)c2ccccc21,21.8% (inactive),–
CCOC(=O)c1nc2sc3c(c2c(=O)[nH]1)CCCC3,29.6% (inactive) and 12.3% (inactive),–
CN(Cc1c(C(=O)N2CCCCCCC2)nc2ccc(Cl)cn12)C1CCOC1 (stereo not given),-10% (inactive),–
NS(=O)(=O)c1ccc(N=Nc2c(O)c(C(=O)O)cc3ccccc23)cc1,20.5% (inactive),–
O=C(CSc1nnc(-c2ccccc2O)o1)Oc1ccc(Br)cc1,3% (inactive),–
CCCCN(C)C(=O)CSc1nc(NCc2ccc(OC)cc2)c2ccccc2n1,-1% (inactive),–
COc1ccc(S(=O)(=O)N2c3cc(C)ccc3OCC2C(C)(C)C)cc1 (stereo not given),-0.4% (inactive),–
COc1ccc(C2CC(=O)N3CN(c4ccc(C)c(Cl)c4)CSC3=C2C#N)cc1 (stereo not given),80.8% (inactive),11.1
COc1cc(C2CC(=O)Nc3n[nH]c(-c4ccccc4)c32)cc(OC)c1OC (stereo not given),8.3% (inactive),–
O=C(CSc1nnc(SCc2ccccc2)s1)N/N=C/C=C\c1ccco1,79.7% (inactive),18.4
NNC(=O)c1cccc(O)c1,19.5% (inactive),–
Cc1cc(C)c(C#N)c(Nc2ccccc2Cl)n1,5.7% (inactive),–
CCCOc1ccc(/C=C2\SC(N)=NC2=O)cc1OC,-3% (inactive),–
NC1=NC(=Nc2ccc(Br)cc2)c2ccccc21,-1.5% (inactive),–
COc1ccc(C2N(C(=O)c3ccccc3)CCN2C(=O)c2ccc(C)cc2)cc1 (stereo not given),-6.5% (inactive),–
O=C(Nc1ccc(N2CCOCC2)cc1Cl)C1CCN(C(=O)OCc2ccccc2)CC1,-2.8% (inactive),–
CCCOc1ccc(-c2cc(C(F)(F)F)c(C#N)c(SCC(=O)O)n2)cc1,35.3% (inactive),–
Cc1onc(-c2ccccc2)c1C(=O)OCC(=O)NCc1ccc(F)cc1,-0.7% (inactive),–
CCOC(=O)c1cc(NC(=O)CCC(=O)O)ccc1N1CCCCC1,19.3% (inactive),–
Cc1cccc(/C=N/N2CCN(c3ccccc3)CC2)c1,-12.6% (inactive),–

Structure (SMILES),inhibition,inhibition [1] [%]
O=C(CN1C(=O)C2C3C=CC(C4CC34)C2C1=O)Oc1ccccc1 (stereo not given),-1.6% (inactive),–
Cc1c(Cl)sn(-c2ccc(Cl)cc2)c1=O,79.2% (active),–
CCN(CC)c1ccc(/C=N/NC(=O)c2c(Cl)c(C)nn2C)cc1,10.2% (inactive),–
CCOc1ccccc1N1CSC2=C(C#N)C(c3c(OC)ccc4ccccc34)CC(=O)N2C1 (stereo not given),72.9% (inactive),9.7
O=C(CSc1nc2scc(-c3ccco3)c2c(=O)n1-c1ccccc1)NCC1CCCO1 (stereo not given),55% (active),–
Cn1c(=S)[nH]c(=O)c2ncc(=O)[nH]c21,-1.9% (inactive),–
COC(=O)c1cc(O)c(O)c(O)c1,-68.3% (inactive),–
COc1ccccc1NC(=O)C1=C(C)NC(=O)NC1c1ccccc1[N+](=O)[O-] (stereo not given),55.2% (active),–
Cc1ccc(S(=O)(=O)n2c(=O)oc3ccccc32)cc1,-5.8% (inactive),–
O=C(Nc1ncc2c(n1)CC(c1ccco1)CC2=O)c1ccccc1 (stereo not given),33.5% (inactive),–
CCOc1ccc(/C=C/C2=Cc3c(sc(NC(=O)CSc4n[nH]c(N)n4)c3C#N)C(C)(C)C2)cc1,12.8% (inactive),–
O=C(OC1CCCCC1)c1ccc2c(c1)C1C=CCC1C(C(=O)O)N2 (stereo not given),74.8% (active),–
O=C(Nc1ccc(C2=NCCN2)cc1)c1ccc(C(=O)Nc2ccc(C3=NCCN3)cc2)c(Cl)c1,51.6% (active),–
Cc1ccc(N2CCN(C(=S)Nc3ccccc3C)CC2)cc1,-9.9% (inactive),–
COc1cc(/C=C/c2ccc3cccc(O)c3n2)cc(OC)c1OC,24.9% (inactive),–
CCOC(=O)c1c(N2C(=O)C=CC2=O)sc(C)c1C,65.5% (active),–
O=C(NCc1ccco1)c1cccn2c(=O)c3cc4ccccc4cc3nc12,54.4% (active),–
CCOC(=O)N1CCN(C(=O)CSc2nc3c(cnn3-c3ccc(C)cc3)c(=O)[nH]2)CC1,7.8% (inactive),–
O=C(O)C1CCC(N2C(=O)c3c(Cl)c(Cl)c(Cl)c(Cl)c3C2=O)CC1 (stereo not given),81.3% (active),–
O=C1N=C(N2CCCC2C(=O)O)S/C1=C\c1ccco1 (stereo not given),95.1% (active),–
Clc1ss/c(=N\c2ccccn2)c1Cl,6.4% (inactive),–
